Hits are enriched below; roughly 4.4% of the tested compounds scored in any of these assays.
SKKanGAS inh: blocks kanamycin growth of S. pyogenes SKKanGAS strain. 1.3% of 300,000 active. BacTiter-Glo, 6 h. AID 1662. inhibition, % at 7.5 µM;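 active means mean replicate score, as percent of positive control median, at least 50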;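 further: strain carries kanamycin resistance gene driven by streptokinase promoter and grows in 40 µg/ml kanamycin; loss of luminescence reflects streptokinase promoter inhibition or plain growth inhibition; 0% = median of DMSO wells and 100% = positive control at its reference dose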
PfHsp90 set2: inhibits growth of yeast expressing Plasmodium falciparum Hsp90 | S. cerevisiae expressing PfHsp90, BacTiter-Glo ATP, 48 h; yeast lacking PDR1 and PDR3 efflux regulators | inhibition, % at 9.4 µM | 0.32% of 310,000 active | AID 504621;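 active means every replicate shows inhibition above about 80%, whatever the replicate mean, limit read from the data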;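 further: 0% = DMSO neutral controls and 100% = 20 µM radicicol positive controls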
tim23-1 inh: inhibits growth of tim23-1 mutant yeast; S. cerevisiae tim23-1 growth, BacTiter-Glo luminescence, 24 h; inhibition, % at 20 µM; 1.3% of 330,000 active;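 active means growth inhibition of the mutant yeast at or above 50%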;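 further: temperature-sensitive mutant grown at 25 °C; plate controls were DMSO-treated mutant yeast for no effect and medium wells lacking yeast for full effect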
TIM10 inh: growth inhibitors of TIM10 yeast strain; S. cerevisiae TIM10 strain growth, BacTiter-Glo luminescence, 24 h; inhibition, % at 10 µM; 1.4% of 330,000 active; AID 463195;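 active means inhibition of 40% or more at the single tested concentration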;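 further: wild-type TIM10 isogenic control strain grown at permissive 25 °C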
tim10-1 inh: inhibits growth of tim10-1 mutant yeast | AID 463190 | inhibition, % at 20 µM | S. cerevisiae tim10-1 ts strain growth, BacTiter-Glo, 24 h | 2.2% of 330,000 active;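 active means inhibition of at least 40%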;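 further: mutant grown at 25 °C; 0% = DMSO wells with yeast and 100% = wells holding no yeast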
tim10-1 confirm: confirmation of tim10-1 mutant yeast growth inhibitors | shares compounds with tim10-1 inh | S. cerevisiae tim10-1 ts strain growth, BacTiter-Glo, 24 h | inhibition, % at 20 µM | 56% of 7,400 active | AID 463213;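 active means inhibition of yeast growth at or above a set limit in either of two repeat tests at 20 µM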;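 further: tim10-1 mutant grown at permissive 25 °C to find synthetic lethal compounds; 0% = DMSO yeast wells and 100% = medium wells without yeast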
TIM10 conf: TIM10 yeast growth inhibition, confirmed; S. cerevisiae tim10 strain growth, BacTiter-Glo luminescence, 24 h; inhibition, % at 10 µM; 63% of 4,600 active; AID 463215; shares compounds with TIM10 inh;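 active means inhibition of yeast growth at or above a set limit in either of two replicates at 10 µM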;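 further: this counterscreen used the strain with wild-type TIM10; 0% = yeast with DMSO and 100% = medium wells lacking yeast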
tim23-1 confirm: confirmation of tim23-1 mutant yeast growth inhibitors; 83% of 4,400 active; shares compounds with tim23-1 inh; S. cerevisiae tim23-1 growth, BacTiter-Glo luminescence, 24 h; inhibition, % at 20 µM;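 active means inhibition above about 39% in either of two replicate wells at 20 µM, limit read from the data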;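 further: temperature-sensitive tim23-1 mutant grown at 25 °C; 0% = DMSO wells with yeast and 100% = medium wells without yeast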
Numbers without * were called inactive; · = not tested or not shown.

SMILES	SKKanGAS inh	PfHsp90 set2	tim23-1 inh	TIM10 inh	tim10-1 inh	tim10-1 confirm	tim23-1 confirm	others
CSc1nnc(-c2ccc(NC(N)=S)cc2)o1	8.7	-6.7	15.7	7.7	18.8	·	·
CCCN1Cc2cccc(C(=O)N3CCN(c4ccc(F)cc4)CC3)c2C1=O	2.4	-4.8	6.5	7.8	10.5	·	·
CCOC(=O)C1=C(C)NC(C)=C(C(=O)OCC)C1C(=O)OCC(=O)N1CCOCC1	·	·	7.7	-0.2	-2.4	·	·
Cc1ccc(S(=O)(=O)N2[C@@H](c3ccc(Br)cc3)C(C(=O)O)=CC[C@H]2c2ccc(Cl)c(Cl)c2)cc1	·	-65.1	41.0	13.0	11.5	·	·
C#C[C@]1(O)CC[C@H]2[C@@H]3CCc4cc(O)ccc4[C@H]3CC[C@@]21C	-7.0	-29.4	51.6*	26.8	49.8*	34.2*	49.1*
COc1cc(C(=O)O[C@H]2CC(C)=CC[C@@]3(C)CC[C@@](O)(C(C)C)[C@H]23)ccc1O	13.8	-27.3	54.3*	29.0	50.2*	39.5*	57.3*
COc1cc(CN2CCNC(=O)C2CC(=O)N(C)CCN2CCOCC2)cc(OC)c1 (stereo unspecified)	2.0	11.0	12.8	-5.1	18.0	·	·
O=S(=O)(c1ccc(S(=O)(=O)N2CCC(O)CC2)cc1)N1CCCC1	3.2	17.7	6.0	3.4	-13.5	·	·
COC(=O)c1cc(C)[nH]c2c(C)cc3nc4ccccc4c3c12	9.1	-7.8	59.3*	23.9	50.4*	42.1*	-17.1
Cc1cc(-n2c(C)cc(C(=O)COc3ccc(Cl)cc3C(N)=O)c2C)no1	·	23.4	-7.0	-6.4	-16.7	·	·
Oc1ccccc1-c1cc(-c2ccco2)[nH]n1	12.9	-7.9	35.8	12.9	-4.0	·	·
CCC(C(=O)O/N=C(\N)c1cccc(C)c1)c1ccccc1 (stereo unspecified)	1.7	19.2	60.9*	53.9*	62.6*	53.4*	55.3*	TIM10 conf=-30.3
Cn1ncc(Cl)c1C(=O)N1CCN(c2ccc(Cl)c(Cl)c2)CC1	-2.2	-29.3	50.2*	26.5	41.2*	20.0	41.5*
Oc1c(Br)cc(Br)cc1C=NCc1ccc(F)cc1	8.2	99.0*	79.2*	19.2	50.6*	17.5	85.2*
CC1=NN(c2ccccc2)C(=O)/C1=C/c1ccc(-c2ccc(C)c(C(=O)O)c2)o1	9.3	7.7	65.7*	34.5	48.0*	35.0*	58.8*
CC(O)[C@@]1(O)CC[C@H]2[C@@H]3CC[C@H]4C[C@@H](O)CC[C@]4(C)C3=CC[C@@]21C (stereo partly specified)	6.4	12.0	30.8	8.9	12.8	·	·
O=C(Nc1cccc(C(=O)N2CCOCC2)c1)C1CCCC1	·	9.2	·	·	·	·	·
O=c1c2[nH]c3ccccc3c2ncn1C1CCCCC1	-3.0	·	19.9	-5.0	5.6	·	·
Cc1ccc(S(=O)(=O)c2nc(Cc3ccccc3)oc2N2CCOCC2)cc1	·	1.4	15.6	2.2	4.6	·	·
Cc1ccc(NC(=O)COc2ccccc2C=O)cc1Cl	-0.7	17.5	68.6*	50.7*	42.7*	26.0	69.0*	TIM10 conf=50.6*
Cc1ccccc1N1CCN(C(=O)c2cc(C3CC3)nn2-c2ccccc2)CC1	·	-25.2	43.2	11.0	26.4	·	·
O=C(CSc1nnc(SCC(=O)c2ccco2)s1)c1ccco1	13.1	3.4	29.1	-3.1	27.2	·	·
COc1cc(/C=C(\NC(=O)c2cc(OC)c(OC)c(OC)c2)C(=O)NC(C(=O)O)c2ccccc2)cc(OC)c1OC (stereo unspecified)	1.2	8.1	1.1	3.7	-4.1	·	·
O=c1cc(-c2ccc(F)cc2)[nH][nH]1	-10.7	-4.7	0.9	-5.2	7.7	·	·
CC(C)CNC(=S)NC(=O)c1csc([N+](=O)[O-])c1	10.7	-12.2	63.1*	37.0	41.9*	32.0*	64.3*
CCSC1=NCCN1C(=O)Cc1ccc(-c2ccccc2)cc1	-1.3	·	66.9*	76.5*	77.5*	75.8*	35.6	TIM10 conf=74.3*
